Here are results for 24 compounds from the supplement of paper PMC4709259.

Structures are written as SMILES. Counter-ions that a name gives are not always drawn. ± gives the standard deviation.

The test system of test [1] is Jurkat. Kind of test: mean cell size (FSC-A) relative to DMSO control (fraction of control); higher = larger cells. As to conditions: 48 h. The essentials:
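Jurkat cells seeded at 600 cells/µl were incubated 1 h, then exposed for 48h to the Enzo Screen-Well FDA Approved Drug Library v2.0 at 25µM in 0.9% (v/v) final DMSO. Drugs that cut counts below 20% of controls were diluted 10-fold and retested, down to 25nM. Cell count and mean cell size (forward scatter area) were read on an Accuri C6 flow cytometer, relative to solvent-only controls. Plates held 6-12 controls; values are means of 3 biological replicates.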

For test [2], the system named is Jurkat. Put plainly: cell count relative to DMSO control (fraction of control); higher = more cells (less growth inhibition). As to conditions: 48 h.

As for `NC(=O)c1cn(Cc2c(F)cccc2F)nn1` [Rufinamide] (concentration: 25 µM), the mean cell size with Jurkat [1] worked out at 0.968 ± 0.042. Further, the cell count in the test on Jurkat [2] is 0.803 ± 0.055.

The compound `CCCCC(C)(O)C/C=C/[C@H]1[C@H](O)CC(=O)[C@@H]1CCCCCCC(=O)OC` (mixture of isomers) [Misoprostol] (concentration: 25 µM) gave a mean cell size in the test with Jurkat [1] of 0.939 ± 0.037. The cell count in the test on Jurkat [2] was determined as 0.702 ± 0.08.

For the compound `CCN(CC)CCNC(=O)c1c(C)[nH]c(/C=C2\C(=O)Nc3ccc(F)cc32)c1C` [Sunitinib Malate] (concentration: 250 nM), the mean cell size in the test on Jurkat [1] turned out to be 0.906 ± 0.031. In the test with Jurkat [2], the cell count was 0.861 ± 0.089.

In the test on Jurkat [1], `CC[C@H]1OC(=O)[C@H](C)[C@@H](O[C@H]2C[C@@](C)(OC)[C@@H](O)[C@H](C)O2)[C@H](C)[C@@H](O[C@@H]2O[C@H](C)C[C@H](N(C)C)[C@H]2O)[C@](C)(OC)C[C@@H](C)C(=O)[C@H](C)[C@@H](O)[C@]1(C)O` [Clarithromycin] (concentration: 25 µM) yielded a mean cell size of 0.977 ± 0.057. In the test on Jurkat [2], the cell count turned out to be 1.05 ± 0.078.

As for `Cc1cc(NS(=O)(=O)c2ccc(N)cc2)no1` [Sulfamethoxazole] (concentration: 25 µM), the mean cell size with Jurkat [1] worked out at 0.962 ± 0.036. The same compound gave a cell count in the test with Jurkat [2] of 0.809 ± 0.063.

In the test with Jurkat [1], `Cc1cn([C@H]2C=C[C@@H](CO)O2)c(=O)[nH]c1=O` [Stavudine] (concentration: 25 µM) returned a mean cell size of 1.04 ± 0.06. Besides, the cell count in the test with Jurkat [2] came to 0.764 ± 0.071.

In the test on Jurkat [1], `CC(=O)Nc1nnc(S(N)(=O)=O)s1` [Acetazolamide] (concentration: 25 µM) had a mean cell size of 1.04 ± 0.061. In the test on Jurkat [2], this compound displayed a cell count of 0.755 ± 0.054.

In the test with Jurkat [1], `CC(C)OC(=O)CCC/C=C\C[C@@H]1[C@@H](CC[C@@H](O)CCc2ccccc2)[C@H](O)C[C@@H]1O` [Latanoprost] (concentration: 25 µM) returned a mean cell size of 0.981 ± 0.046. The cell count with Jurkat [2] was 0.534 ± 0.18.

Turning to `CC(=O)N(O)CCCCCNC(=O)CCC(=O)N(O)CCCCCNC(=O)CCC(=O)N(O)CCCCCN` [Deferoxamine Mesylate] (concentration: 25 µM), the mean cell size in the test with Jurkat [1] turned out to be 1.09 ± 0.053. This compound came in with a cell count in the test with Jurkat [2] of 0.496 ± 0.062.

In turn, `COc1cc2nc(N3CCN(C(=O)C4CCCO4)CC3)nc(N)c2cc1OC` (stereo not drawn) [Terazosin·HCl] (concentration: 25 µM) displayed a mean cell size in the test with Jurkat [1] of 0.997 ± 0.047. Besides, in the test with Jurkat [2], the cell count came to 0.607 ± 0.059.

In turn, `CN[C@H](CC(C)C)C(=O)N[C@H]1C(=O)N[C@@H](CC(N)=O)C(=O)N[C@H]2C(=O)N[C@H]3C(=O)N[C@H](C(=O)N[C@H](C(=O)O)c4cc(O)cc(O)c4-c4cc3ccc4O)[C@H](O)c3ccc(c(Cl)c3)Oc3cc2cc(c3O[C@@H]2O[C@H](CO)[C@@H](O)[C@H](O)[C@H]2O[C@H]2C[C@](C)(N)[C@H](O)[C@H](C)O2)Oc2ccc(cc2Cl)[C@H]1O` [Vancomycin·HCl] (concentration: 25 µM) displayed a mean cell size with Jurkat [1] of 1.02 ± 0.021. This compound had a cell count with Jurkat [2] of 1.19 ± 0.13.

`COCCCOc1ccnc(C[S+]([O-])c2nc3ccccc3[nH]2)c1C` (stereo not drawn) [Rabeprazole·Na] (concentration: 25 µM) gave a mean cell size with Jurkat [1] of 0.923 ± 0.02. In the test with Jurkat [2], the cell count is 0.523 ± 0.06.

Turning to `CCOC(=O)C1=C[C@@H](OC(CC)CC)[C@H](NC(C)=O)[C@@H](N)C1` [Oseltamivir Phosphate] (concentration: 25 µM), the mean cell size in the test on Jurkat [1] is 0.932 ± 0.023. In the test on Jurkat [2], this compound yielded a cell count of 0.939 ± 0.075.

In the case of `Cc1cccc(Nc2ccccc2C(=O)O)c1C` [Mefenamic Acid] (concentration: 25 µM), the mean cell size in the test on Jurkat [1] came out at 0.938 ± 0.025. In the test on Jurkat [2], this compound returned a cell count of 0.655 ± 0.14.

For the compound `CCCN(CCC)S(=O)(=O)c1ccc(C(=O)O)cc1` [Probenecid] (concentration: 25 µM), in the test on Jurkat [1], the mean cell size came to 0.993 ± 0.012. In the test with Jurkat [2], this compound gave a cell count of 0.595 ± 0.13.

`COC(=O)N[C@H](C(=O)N[C@@H](Cc1ccccc1)[C@@H](O)CN(Cc1ccc(-c2ccccn2)cc1)NC(=O)[C@@H](NC(=O)OC)C(C)(C)C)C(C)(C)C` [Atazanavir] (concentration: 25 µM) returned a mean cell size in the test on Jurkat [1] of 1.04 ± 0.052. The compound also had a cell count with Jurkat [2] of 0.658 ± 0.054.

`O=C1Nc2ccc(Cl)cc2[C@@](C#CC2CC2)(C(F)(F)F)O1` [Efavirenz] (concentration: 25 µM) yielded a mean cell size in the test on Jurkat [1] of 0.9 ± 0.017. In the test on Jurkat [2], this compound gave a cell count of 0.628 ± 0.019.

Turning to `CN(C)C(=O)C(CCN1CCC(O)(c2ccc(Cl)cc2)CC1)(c1ccccc1)c1ccccc1` [Loperamide·HCl] (concentration: 25 µM), in the test with Jurkat [1], the mean cell size came to 0.988 ± 0.033. In the test on Jurkat [2], this compound registered a cell count of 0.572 ± 0.18.

Compound `Cc1nnc(C(=O)NC(C)(C)c2nc(C(=O)NCc3ccc(F)cc3)c(O)c(=O)n2C)o1` [Raltegravir] (concentration: 25 µM) returned a mean cell size in the test with Jurkat [1] of 0.9483 ± 0.0067. For the same compound, the cell count in the test on Jurkat [2] was 0.569 ± 0.11.

In the test with Jurkat [1], `Nc1ccn([C@@H]2CS[C@H](CO)O2)c(=O)n1` [Lamivudine] (concentration: 25 µM) came in with a mean cell size of 0.995 ± 0.046. Moreover, in the test on Jurkat [2], the cell count came to 0.624 ± 0.13.

As to `COC(=O)[C@H](c1ccccc1Cl)N1CCc2sccc2C1` [Clopidogrel Hydrogen Sulfate] (concentration: 25 µM), the mean cell size with Jurkat [1] came out at 0.981 ± 0.051. In the test with Jurkat [2], the cell count was 0.942 ± 0.095.

Turning to `C[C@]12C=CC(=O)N[C@@H]1CC[C@@H]1[C@@H]2CC[C@]2(C)[C@@H](C(=O)Nc3cc(C(F)(F)F)ccc3C(F)(F)F)CC[C@@H]12` [Dutasteride] (concentration: 25 µM), the mean cell size with Jurkat [1] amounted to 0.983 ± 0.052. The compound further registered a cell count in the test on Jurkat [2] of 0.636 ± 0.17.

`Nc1c(CC(=O)O)cccc1C(=O)c1ccc(Br)cc1` [Bromfenac] (concentration: 25 µM) registered a mean cell size with Jurkat [1] of 0.938 ± 0.018. The compound also had a cell count in the test with Jurkat [2] of 1.05 ± 0.05.

`CN(C)c1ccc(O)c2c1C[C@H]1C[C@H]3[C@H](N(C)C)C(=O)C(C(N)=O)=C(O)[C@@]3(O)C(=O)C1=C2O` [Minocycline] (concentration: 2.5 µM) yielded a mean cell size in the test on Jurkat [1] of 0.969 ± 0.027. This compound displayed a cell count with Jurkat [2] of 0.894 ± 0.04.
